DYRK1A inh – blocks rat Dyrk1A kinase activity. inhibition, % at 12.5 µM. ADP-Glo luminescence, NFATc1 peptide. 0.43% of 310,000 active. AID 504441. Q63470;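 also: plate controls were vehicle with enzyme for no effect and no enzyme for full effect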
MITF TRPM1 HTS – increases MITF-driven TRPM1 promoter luciferase signal | AID 588334 | activation, % at 12.5 µM | 0.75% of 300,000 active | SK-MEL-5 TRPM1-promoter luciferase, 24 h; % of positive control, neutral wells = 0;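 active = mean activation of at least 80% with every replicate also reaching 80%; inconclusive = mean reaches 80% but some replicate falls short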;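 also: 0% = neutral control wells and 100% = parthenolide positive control wells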
Wnt act – Wnt/beta-catenin pathway activation; activation, % at 9.35 µM; 1.2% of 300,000 active; Wnt/beta-catenin reporter cell assay, activator, plate reader; in the data active = activation above about 30%, passing the limit was not always enough; inconclusive = no clear call, values can overlap the other calls;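 also: 0% = neutral control wells and 100% = positive control wells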
INS-1E GSIS act – GLuc luminescence reporter in INS-1E cells, primary screen for activators of glucose-dependent secretion of insulin. INS-1E GLuc reporter insulin secretion, 2-3 h. activation, % at 16.6 µM. 0.61% of 370,000 active;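 active = lowest replicate activation of at least 40%, so every replicate reaches that level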;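 also: 0% = median of neutral control wells and 100% = median of IBMX positive control wells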
NSD2 HMT inh – inhibitors of human histone methyltransferase NSD2; inhibition, % at 12.5 µM; AID 743445; 0.54% of 310,000 active; NSD2 peptide methylation, AlphaScreen, 120 min
Target sequence (O96028 whole entry, looked up): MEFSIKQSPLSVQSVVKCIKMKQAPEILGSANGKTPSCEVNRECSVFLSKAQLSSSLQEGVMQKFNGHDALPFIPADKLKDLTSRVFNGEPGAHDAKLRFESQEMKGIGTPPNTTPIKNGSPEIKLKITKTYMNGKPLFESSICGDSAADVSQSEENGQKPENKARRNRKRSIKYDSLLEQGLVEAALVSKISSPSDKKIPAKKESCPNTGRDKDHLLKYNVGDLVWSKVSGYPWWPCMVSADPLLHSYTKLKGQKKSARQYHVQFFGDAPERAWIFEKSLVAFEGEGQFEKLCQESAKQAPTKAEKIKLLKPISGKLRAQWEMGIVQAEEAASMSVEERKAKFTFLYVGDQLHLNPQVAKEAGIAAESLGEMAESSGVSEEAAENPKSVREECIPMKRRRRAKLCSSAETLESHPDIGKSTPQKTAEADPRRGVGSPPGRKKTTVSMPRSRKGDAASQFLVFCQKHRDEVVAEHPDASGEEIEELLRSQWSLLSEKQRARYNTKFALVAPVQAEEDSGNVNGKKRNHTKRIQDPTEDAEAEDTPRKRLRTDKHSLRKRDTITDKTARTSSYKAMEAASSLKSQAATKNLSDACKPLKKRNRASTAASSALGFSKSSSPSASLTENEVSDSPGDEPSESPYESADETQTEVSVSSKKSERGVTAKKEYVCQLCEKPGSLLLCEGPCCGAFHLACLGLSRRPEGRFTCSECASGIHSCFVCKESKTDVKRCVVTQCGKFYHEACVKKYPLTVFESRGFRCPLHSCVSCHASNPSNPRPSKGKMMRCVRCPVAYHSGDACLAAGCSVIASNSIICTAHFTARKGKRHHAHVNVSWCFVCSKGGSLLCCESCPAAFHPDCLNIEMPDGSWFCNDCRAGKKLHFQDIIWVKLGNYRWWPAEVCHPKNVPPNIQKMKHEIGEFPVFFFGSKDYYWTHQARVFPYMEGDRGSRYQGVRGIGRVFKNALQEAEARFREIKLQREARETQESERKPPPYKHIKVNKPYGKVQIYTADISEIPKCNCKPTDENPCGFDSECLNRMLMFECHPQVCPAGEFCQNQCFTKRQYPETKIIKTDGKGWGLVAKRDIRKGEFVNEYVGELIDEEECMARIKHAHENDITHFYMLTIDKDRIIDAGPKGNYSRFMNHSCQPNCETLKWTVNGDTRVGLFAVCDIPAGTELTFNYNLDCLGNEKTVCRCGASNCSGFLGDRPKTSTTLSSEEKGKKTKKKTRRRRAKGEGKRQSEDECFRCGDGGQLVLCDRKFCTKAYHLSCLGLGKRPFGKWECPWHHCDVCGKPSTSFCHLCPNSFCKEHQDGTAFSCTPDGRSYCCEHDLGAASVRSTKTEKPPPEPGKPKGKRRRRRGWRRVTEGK
miR122 inh – blocks miR-122 activity in Huh7 sensor cells | Huh7 miR-122 Renilla luciferase sensor, 48 h; neutral wells = 0, positive control = 100 | activation (reporter increase), % at 12.5 µM | 0.3% of 340,000 active | AID 602342;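 active = mean replicate activation score at least 90 and every replicate individually at or above 90; inconclusive = only one of the two criteria met; inactive = neither criterion met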;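 also: higher luciferase means less miR-122 activity so hits act as miR-122 inhibitors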
* = called active by the depositor; ? = inconclusive; / = no result given; ! = a repeat was not active; [ ] = another dose, or the depositor's remark. Hits are enriched below; roughly 2.4% of the tested compounds scored in any of these assays. Rule as the data show it, unless noted: active = inhibition above about 50%; inactive = the rest.

SMILES	DYRK1A inh	MITF TRPM1 HTS	Wnt act	INS-1E GSIS act	NSD2 HMT inh	miR122 inh
Oc1c(C2=NCCNC(C(F)(F)F)=C2)ccc2ccccc12	5	87*	-1	-39	26	/
CCCC(=O)Nc1ccc(N2CCN(S(C)(=O)=O)CC2)cc1	0	9	-1	53*	-2	/
COc1cc(OC)c(NC2c3ccccc3C(=O)N2c2cc(C)ccn2)cc1Cl (stereo not drawn)	0	/	39*	/	/	1
CC(C)(C)c1ccc(NC(=O)Nc2ccc(OCC(=O)N3CCOCC3)cc2)cc1	2	90*	11	-18	-2	/
O=C(CC1CC1)N[C@@H]1CC[C@H](CCNS(=O)(=O)c2ccc(Cl)cc2)O[C@@H]1CO	/	/	/	-1	/	/
O=C1N[C@H](Cc2ccccc2)COCc2cn(nn2)CC[C@@H]1Cc1cccc(Cl)c1	/	/	/	-8	/	/
N/C(=N\OC(=O)C1CCCCC1)c1cccc(Br)c1	-2	108*	/	/	-3	-7
CO[C@@H]1CN(C)C(=O)c2cc(NS(=O)(=O)CC(F)(F)F)ccc2OC[C@H](C)N(Cc2ccccn2)C[C@H]1C	/	/	/	2	/	/
O=C(/C(=C/c1ccc(Cl)cc1)c1nc2ccccc2[nH]1)c1ccccc1	-5	-86	84*	/	7	26
Cc1ccc(S(=O)(=O)C=CS(=O)(=O)c2ccc(C)cc2)cc1	/	/	-5	87*	-1	19
Cn1nnc2cc(NC(=O)Nc3ccccc3F)ccc21	/	/	50*	-1	5	-5
N#Cc1c(-c2ccc(Cl)cc2)ccn2nc(C3CCCCC3)nc12	-4	90*	26	/	5	-7
Cc1noc(C)c1S(=O)(=O)Nc1ccc2c(c1)C(=O)N([C@H](C)CO)C[C@@H](C)[C@H](CN(C)C)OCCCC[C@@H](C)O2	/	/	/	14	/	1[16.7 µM]
COc1ccccc1-c1ccc2c(c1)C(C)(Cc1cc(Cl)ccc1C(F)(F)F)C(=O)N2 (stereo not drawn)	/	/	-2	6	-5	-3
COc1ccc(CN(C)C[C@H]2Oc3ccc(NS(C)(=O)=O)cc3CC(=O)N([C@@H](C)CO)C[C@H]2C)cc1	/	/	/	3	/	4[16.7 µM]
COc1ccc(-c2ccccc2[C@H]2[C@@H](CO)N(C(=O)NC(C)C)[C@H]2C#N)cc1	/	/	/	-11	/	/
Cc1ccc(S(=O)(=O)NCCC(=O)Oc2ccc3ccc(=O)oc3c2)cc1	6	-5	0	-21	5	237*
CC(C)CC#Cc1ccc([C@@H]2[C@@H](CO)N3C(=O)CN(C(=O)NC(C)C)C[C@@H]23)cc1	/	/	/	-17	/	/
CCCNC(=O)N[C@@H]1CC[C@H](CCn2cc(C3CCCCC3)nn2)O[C@H]1CO	/	/	/	9	/	7[16.7 µM]
COc1ccccc1NC(=O)COc1ccc(Br)cc1CO	-2	/	/	/	-1	-3
Cc1nc(-c2ccc3c(c2)OCO3)cs1	-5	/	10	/	-3	2
C=CCn1c(SC2CCOC2=O)nc2sc(CC)cc2c1=O (stereo not drawn)	5	30	/	59*	-1	-2
Cc1cc(C(=O)COc2ccc3ccc(=O)oc3c2)c(C)n1Cc1cccs1	-8	18	/	14	2	/
C[C@H]1CN([C@@H](C)CO)C(=O)c2cccc(NC(=O)Nc3ccccc3)c2O[C@@H]1CN(C)Cc1ccc(C(=O)Nc2ccccc2N)cc1	/	/	/	3	/	153*[16.7 µM]
Cc1ccc2nc(C)cc(C(=O)NC3CCCCCC3)c2c1	-4	-8	-2	/	1	-4
SMILES	DYRK1A inh	MITF TRPM1 HTS	Wnt act	INS-1E GSIS act	NSD2 HMT inh	miR122 inh
COc1cccc(S(=O)(=O)Nc2ccc3c(c2)[C@@H]2C[C@@H](CC(=O)NCc4ccccc4F)O[C@@H](CO)[C@@H]2O3)c1	/	/	/	2	/	18[16.7 µM]
COc1ccc2nc(SCc3cccc(C)c3)nc(C)c2c1	4	71	48*	-13	-1	/
COc1ccccc1OCCOc1ccc(/C=C2/C(=N)N3OC(C)=CC3=NC2=O)cc1OC	-6	/	/	287*	12	-4
CCn1c(/C=C/c2ccccc2)nc2ccccc21	6	5	/	-12	-4	9
COc1ccc(NC(=O)N(C)C[C@H]2OCCCC[C@H](C)Oc3ccc(NC(=O)Nc4cccc5ccccc45)cc3C(=O)N([C@H](C)CO)C[C@@H]2C)cc1	/	/	/	14	/	0[16.7 µM]
N/C(=N\OC(=O)c1ccc(Cl)cc1)c1ccc(Cl)cc1	-4	96*	-1	/	0	3
CO[C@@H]1CN(C)C(=O)c2ccc(NC(=O)c3ccc(F)cc3)cc2OC[C@H](C)N(C(=O)CC2CC2)C[C@H]1C	/	/	/	-3	/	/
Nc1nc(N)nc(-c2cc([N+](=O)[O-])ccc2O)n1	37	-12	10	0	/	0
CC1CCN(C(=O)c2cc3c(ccc4ccccc43)o2)CC1	6	29	33*	-7	-3	/
O=C(CSC1=NCCN1)Nc1cccc([N+](=O)[O-])c1	/	-37	41*	9	9	-1
N#CCc1ccc(OC(=O)c2cccnc2Cl)cc1	0	70	39*	2	-3	-4
CC(=O)Nc1nc(C)c(-c2csc(Nc3ccccn3)n2)s1	1	13	52*!	18	-1	/
COc1ccccc1C(=O)COC(=O)c1ccccc1O	-4	0	9	-6	0	3
O=C(OCCN=C1NS(=O)(=O)c2ccccc21)c1ccccc1	-1	/	-4	/	-1	215*
N/C(=N\OC(=O)c1ccc(Cl)cc1)c1cccnc1	10	46	/	/	-3	3
C=CCn1c(SC2CCOC2=O)nc2sc(C)c(C)c2c1=O (stereo not drawn)	12	-6	-3	/	/	4
C(=C\c1ccco1)/c1nc2ccccc2[nH]1	11	-2	52*	-3	2	/
O=C1c2cccc3c([N+](=O)[O-])ccc(c23)C(=O)N1CCc1ccccn1	4	/	1	-3	3	-9
C=C1C(=O)[C@]23C[C@H]1CC[C@H]2[C@]1(C)[C@@H](OC(C)=O)CC[C@@](C)(C(=O)OC)[C@H]1C[C@@H]3OC(C)=O	/	/	-4	39	/	2
COc1ccc2c3c(n(C)c2c1)[C@@H](CO)N(C(=O)Cc1ccccn1)CC31CN(CC2CCCC2)C1	/	/	/	-14	/	/
O=C(Cn1nnc2ccccc21)c1ccc([N+](=O)[O-])cc1	0	8	2	5	4	/
COc1ccc(C(CC(=O)c2ccc(C)cc2)Sc2ccccc2N)cc1 (stereo not drawn)	/	/	47*	-5	0	3
Cc1noc(C)c1S(=O)(=O)N(C)C[C@H]1Oc2ccc(NC(=O)Nc3cccc4ccccc34)cc2CC(=O)N([C@@H](C)CO)C[C@@H]1C	/	/	/	12	/	-1[16.7 µM]
COc1ccccc1CNC(=O)C[C@@H]1CC[C@H](NC(=O)CC2CC2)[C@H](CO)O1	/	/	/	12	/	/
C[C@H]1CN([C@@H](C)CO)C(=O)Cc2cc(NS(=O)(=O)c3ccc(Cl)cc3)ccc2O[C@@H]1CN(C)Cc1ccc(C(=O)O)cc1	/	/	/	23	/	-6[16.7 µM]
Fc1ccc(N2CCN(Cc3ccccn3)CC2)cc1	-5	-7	40*	13	2	-2
C/C(=N\NC(=O)c1ccncc1)c1cccc(NC(=O)c2ccc(C(C)(C)C)cc2)c1	-3	37	35*	-21	-1	2
Cc1cccc(-c2ccc([C@@H]3[C@@H](CO)N4C(=O)CN(C(=O)Cc5ccccn5)C[C@@H]34)cc2)c1	/	/	/	-11	/	/
COc1ccc(NC(=O)Nc2ccc3c(c2)CCC3)cc1	9	105*	13	10	0	-1
COc1ccc(NC(=O)c2cc(C)n(Cc3cccs3)c2C)cc1	0	/	68*	-17	1	-3

From PubChem
